# Assay results taken from PubChem BioAssay AID2685 (National Center for Advancing Translational Sciences (NCATS), 2010).
# In all, about 320,000 compounds went through this assay and about 2,100 (0.66%) were called active. About 53% were inconclusive and are not listed. Calls follow the shape of the dose curve; as a rule, active = well fitted inhibition curve with a large enough effect in the signal ratio, with a control signal flat (not every such curve was filed as active); inconclusive = small, poorly fitted or top-dose-only effect, or effect the other way, or a change in a side signal; inactive = flat fitted curve, though single readings scatter; the % refers to the signal ratio. Shown is part of a subset that was picked to be rich in actives.
# Assay: qHTS Assay for Lipid Storage Modulators in Drosophila S3 Cells;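 as to cell number change: cells counted by Cell Tracker Red CMTPX staining in the red channel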; as to lipid storage change, negative = inhibition: % is scaled to controls: 0 for no effect and ±100 for the full control effect
# Conditions: BODIPY lipid droplet fluorescence, 18-24 h, cells fed with added oleic acid; cell number change: measured here: cell count max response; series mostly up to 46.1 µM; lipid storage change, negative = inhibition: at the top concentration
# How it was run: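 Laser-scanning cytometry quantifies lipid droplet accumulation (500–530 nm total intensity; droplet/cell object ratio) in oleic acid-fed (400 uM added) Drosophila S3 cells treated with a concentration series. 20 uM Triacsin C defined 100% inhibition.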
# Potency is read from the fitted curve at half-maximal effect.
SMILES,"lipid storage change, negative = inhibition",cell number change [%],Potency,outcome
Cc1ccc(NC(=O)c2cccc(N3C(=O)C4C5CCC(C5)C4C3=O)c2)c(C)c1 (stereo unspecified),-15.1% (inactive),26.1,–,–
CCOc1ccc2ccccc2c1/C=N\NC(=O)c1ccc([N+](=O)[O-])cc1,–,-16.1,6.51 µM (active),–
CCN(CC)C(c1ccc(F)cc1)c1nnnn1C1CCCCC1 (stereo unspecified),10.6% (inactive),-7.83,–,–
CCOC(=O)c1cc2sc(C)cc2n1CC(=O)NCCc1ccccc1,-3.61% (inactive),5.86,–,–
CC(=O)Nc1c(O)nc(SCC(=O)N2CCCCC2)[nH]c1=O,14.1% (inactive),-10.1,–,–
CCN(CC)C(=O)Oc1ccc(Cl)c2cccnc12,4.69% (inactive),-13.1,–,–
COc1ccc(S(=O)(=O)N2CCN(C(c3ccccc3)c3ccccc3)CC2)cc1NC(C)=O,-2.59% (inactive),5.87,–,–
CC1(C(=O)NCc2ccc(Cl)c(Cl)c2)Oc2cccnc2NC1=O (stereo unspecified),25.5% (inactive),–,–,–
Cc1nn(Cc2ccc(C(=O)n3cccn3)o2)c(C)c1Br,–,-2.33,–,inactive
O=C(C1=C[C@@H](C2CC2)C[C@@H](OCc2ccc(CO)cc2)O1)N1CCOCC1,17.1% (inactive),-6.29,–,–
O=c1c2nnn(-c3ccc(Br)cc3)c2ncn1Cc1ccccn1,14.2% (inactive),17.2,–,–
CC1(C)CC(=O)CC(C)(C)N1OC(=O)c1ccccn1,–,–,32.6 µM (active),–
O=C(N/C(=C/c1ccccc1)C(=O)N1CCCCCC1)c1ccccc1,0.572% (inactive),10.3,–,–
CN=C1S/C(=C\c2ccc(SC)cc2)C(=O)N1C,–,4.2,0.13 µM (active),–
COc1ccc(/C(C)=N/NC(=O)CNC(=O)/C=C\c2ccco2)cc1,6.78% (inactive),25.3,–,–
Cc1ccc(C2=NCCn3c2c2ccc([N+](=O)[O-])cc2[n+]3[O-])cc1,–,-25.9,0.58 µM (active),–
CCC(=O)N/N=C/c1ccc(-c2ccc([N+](=O)[O-])cc2)o1,20.1% (inactive),3.62,–,–
CCOC(=O)[C@H]1[C@H]2COc3cc(OC)ccc3[C@@H]2N2C(=O)c3cc(F)c(F)cc3NC(=O)[C@@]12C,–,-3.7,6.51 µM (active),–
COc1ccc(S(=O)(=O)NCC2CCCN(C(=O)CC3CCCC3)C2)cc1 (stereo unspecified),–,-9.37,–,inactive
Cc1ccc(S(=O)(=O)NC2=NCCCCC2)cc1,7.54% (inactive),-2.65,–,–
CCC1Oc2ccccc2N(CC(=O)NC2CCCCC2C)C1=O (stereo unspecified),–,-4.58,29.1 µM (active),–
COc1ccc(CNC(=O)Cc2cccs2)cc1OC,5.76% (inactive),15.3,–,–
Cc1sc(NC(=O)/C=C/c2ccco2)c(C(=O)O)c1C,-1.31% (inactive),4.19,–,–
COc1ccc2c(c1)c(/C=C/c1cc[n+](C)cc1)cn2C,-25.3% (inactive),–,–,–
Cn1c(SCc2cc(=O)[nH]c(C(C)(C)C)n2)nnc1C(F)(F)F,10.1% (inactive),-1.02,–,–
Cc1c(C(N)=O)sc2ncn(CC(=O)N(C)C3CCCCC3)c(=O)c12,-24.6% (inactive),7.26,–,–
Nc1nc2c(C(=O)N3CCOCC3)nnn2c2ccccc12,5.07% (inactive),6.42,–,–
